# In the supplement of paper PMC12669032:
# Values without a mark were called inactive.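 The calls were made as follows: active = AUC reduced over 20% with Padj below 0.05 in at least 2 of 3 replicates; inactive = otherwise.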
# Tests used:
# Test in all cases: growth AUC relative to DMSO control (median of replicates) (fraction); higher = more growth (less inhibition), active = hit call of the paper
# Conditions in all cases: 20 µM; 24 h
# Coprococcus comes = system: Coprococcus comes
# Method in brief: (§1)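 In round-bottom 96-well plates sealed with pierced gas-permeable seals, gut bacterial monocultures in mGAM were grown anaerobically at 37 °C from OD600 0.05 with 20 µM compound (1% DMSO). OD600 readings were taken hourly for 24 h, and the minimum OD was set to 0. Area under the growth curve was then normalised to the plate median of solvent-only wells, or to row and column medians on the industrial chemical plate. The value given is the median of three biological replicates grown on separate days.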
# Escherichia coli ED1a = system: Escherichia coli ED1a
# Method in brief: as §1
# Escherichia coli IAI1 = system: Escherichia coli IAI1
# Method in brief: as §1
# Eubacterium rectale = system: Eubacterium rectale
# Method in brief: as §1
# [1] = system: Fusobacterium nucleatum subsp. animalis
# Method in brief: as §1
# Lactobacillus gasseri = system: Lactobacillus gasseri
# Method in brief: as §1
# Lactobacillus paracasei = system: Lactobacillus paracasei
# Method in brief: as §1
# Odoribacter splanchnicus = system: Odoribacter splanchnicus
# Method in brief: as §1
# [2] = system: Parabacteroides distasonis
# Method in brief: as §1
# Parabacteroides merdae = system: Parabacteroides merdae
# Method in brief: as §1
# Roseburia intestinalis = system: Roseburia intestinalis
# Method in brief: as §1
# Streptococcus salivarius = system: Streptococcus salivarius
# Method in brief: as §1
Compound,growth AUC (Coprococcus comes),growth AUC (Escherichia coli ED1a),growth AUC (Escherichia coli IAI1),growth AUC (Eubacterium rectale),growth AUC [1],growth AUC (Lactobacillus gasseri),growth AUC (Lactobacillus paracasei),growth AUC (Odoribacter splanchnicus),growth AUC [2],growth AUC (Parabacteroides merdae),growth AUC (Roseburia intestinalis),growth AUC (Streptococcus salivarius)
NCP(=O)(O)O,1.02,1.02,1.04,1.01,0.965,1.09,1.02,1.02,1.04,1.02,1.04,1.02
CCOP(=S)(OCC)SCSCC,0.985,0.987,0.956,1.17,0.99,0.97,0.952,0.984,0.921,0.947,0.962,1.02
CCOc1nc(NC)nc(NC(=O)NS(=O)(=O)c2ccccc2C(=O)OC)n1,0.996,1.02,1.02,0.974,1.04,1.23,1.04,1.04,1.05,1.03,0.992,1.03
O=C(O)c1cc(Oc2ccc(C(F)(F)F)cc2Cl)ccc1[N+](=O)[O-],0.967,0.992,0.948,1.06,0.957,0.95,0.966,1.03,0.896,0.971,0.963,0.987
CNC(=O)c1cc(C#N)cc(C)c1NC(=O)c1cc(Br)nn1-c1ncccc1Cl,0.996,1.01,1.02,0.972,0.88,1.12,1.02,0.99,1.02,0.983,0.961,1.04
O=C(NC(=O)c1c(F)cccc1F)Nc1cc(Cl)c(Oc2ncc(C(F)(F)F)cc2Cl)c(Cl)c1,1.02,1.02,0.991,1.01,1.02,1.16,1.02,1.02,1.02,1.02,1.11,0.98
CCNc1nc(NC(C)(C)C)nc(SC)n1,0.969,0.987,0.986,0.956,1.06,1.1,1.08,0.876,0.936,0.947,1.07,0.984
CCCN(CCC)c1c([N+](=O)[O-])cc(S(C)(=O)=O)cc1[N+](=O)[O-],1.03,0.978,0.962,0.974,0.948,0.84,0.988,1.08,0.967,0.936,0.894,0.966
CCc1cccc(C)c1N(C(=O)CCl)C(C)COC (stereo not given),1.03,1.02,0.983,1.02,1.1,1.04,1.02,0.972,1.03,0.991,1.07,1.05
CN1CSC(=S)N(C)C1,0.957,0.991,0.994,1.06,0.966,1.07,1.04,0.988,0.991,0.976,1.03,0.983
O=[N+]([O-])c1c(Cl)c(Cl)c(Cl)c(Cl)c1Cl,0.821,1,1.01,0.909,0.942,1.16,0.945,0.946,0.969,0.942,0.993,1
CCOC(=O)COc1cc(-c2nn(C)c(OC(F)F)c2Cl)c(F)cc1Cl,0.979,0.995,0.971,1.13,1.12,0.996,1.01,1,1.02,1,0.973,0.993
COP(=O)(OC)OC(Br)C(Cl)(Cl)Br (stereo not given),0.976,0.991,1.02,0.915,0.973,1.02,1.01,0.937,1.06,1.01,1.01,0.956
CCOP(=S)(OCC)Oc1ccc([N+](=O)[O-])cc1,0.997,1,0.979,1.09,1.11,0.98,1.04,1.02,0.964,0.994,1.01,0.93
Nc1c([N+](=O)[O-])ccc(Oc2ccccc2)c1Cl,0.903,1.01,1.01,0.887,0.947,1.02,0.832,0.935,0.951,0.912,0.988,0.929
O=C(Nc1ccccc1)N(Cc1ccc(Cl)cc1)C1CCCC1,0.94,1,0.99,1.03,0.985,1.01,1.06,1.03,0.893,0.922,0.991,0.994
CC(C1CC1)C(O)(Cn1cncn1)c1ccc(Cl)cc1 (mixture of isomers),0.936,1.01,0.971,1.02,1.09,0.975,1.06,0.8,1.01,0.988,1.06,0.973
CCOP(=O)(N=C1SCC(C)S1)OCC (stereo not given),1.03,1.02,0.951,1.1,1.09,0.985,0.971,1.04,0.977,0.976,0.969,0.987
Oc1ccc(Cl)c(Cl)c1Cl,1.02,1.01,0.971,1.06,1.09,1.12,1.01,0.978,0.971,1.06,1.05,0.96
CCCOC(=O)c1ccccc1C(=O)OCCC,1.11,1.02,1.05,1.1,1.15,0.999,1.09,0.698,0.953,0.993,1.1,1.01
CNC(=O)/C(=N/OC)c1ccccc1Oc1ccccc1,0.989,1,0.997,0.977,0.968,1.04,1.05,0.992,0.995,0.997,1.04,0.989
CC(C)c1ccc(NC(=O)N(C)C)cc1,0.979,0.972,0.97,1.05,1.07,0.934,0.98,1.12,0.998,0.935,0.95,0.956
O=[N+]([O-])c1ccc2ccc3cccc4ccc1c2c34,0.972,0.988,0.99,0.577 (active),0.401 (active),0.99,1.02,0.0656 (active),0.579 (active),0.495 (active),1.28,1.06
O=P(OC(CCl)CCl)(OC(CCl)CCl)OC(CCl)CCl,0.89,1.01,1,1.07,1.11,0.905,1.03,0.613,0.5 (active),0.911,0.949,0.969
Clc1cccc(C(Cl)(Cl)Cl)n1,1.02,0.974,0.976,1.05,1.01,0.889,1.01,0.964,1,0.967,1,0.959
